Rows were chosen to be rich in hits. Some 3.8% of all compounds tested hit in one or more screens of this group.
697 NFkB inh: lowers PMA/ionomycin-induced NF-kB signal in 697 B cells | hit rate 0.33% among 330,000 | 697 B-cell NF-kB luciferase reporter, 16 h | AID 435022 | inhibition, % at 4 µM; in the data active = inhibition above about 35%
Shn3 3UTR inh: inhibitors of Schnurri-3 3'UTR reporter in osteoblasts; Clone20 osteoblast Shn3 3'UTR firefly luciferase, 24 h; inhibition, % at 12.5 µM; hit rate 0.52% among 360,000; AID 588674;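 active = mean inhibition of at least 75% with every replicate also reaching 75%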;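 note: 0% = median of neutral control wells and 100% = pilot-screen positive control compound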
Mdm2-MdmX inh: human Mdm2/MdmX binding inhibition. AID 485346. SaOS-2 split-luciferase Mdm2/MdmX complementation, luminescence. hit rate 3% among 330,000. O15151+Q00987. inhibition, % at 8 µM;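 active = inhibition of at least 50% at 8 µM in the primary screen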
Target sequence (O15151 whole entry, looked up): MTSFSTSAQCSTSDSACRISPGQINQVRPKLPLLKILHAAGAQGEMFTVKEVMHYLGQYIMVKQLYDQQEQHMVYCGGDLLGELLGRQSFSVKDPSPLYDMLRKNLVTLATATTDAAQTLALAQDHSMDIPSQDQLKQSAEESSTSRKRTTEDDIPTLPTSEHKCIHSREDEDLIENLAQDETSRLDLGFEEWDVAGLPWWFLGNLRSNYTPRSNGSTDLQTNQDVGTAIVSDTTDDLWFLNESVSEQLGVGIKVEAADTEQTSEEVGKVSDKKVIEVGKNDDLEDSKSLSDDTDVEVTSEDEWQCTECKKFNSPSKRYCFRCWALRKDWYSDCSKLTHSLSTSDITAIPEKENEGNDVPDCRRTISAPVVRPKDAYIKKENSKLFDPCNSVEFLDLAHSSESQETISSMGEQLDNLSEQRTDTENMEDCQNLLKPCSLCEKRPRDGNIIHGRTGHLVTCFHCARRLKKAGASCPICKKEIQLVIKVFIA
Target sequence (Q00987 whole entry, looked up): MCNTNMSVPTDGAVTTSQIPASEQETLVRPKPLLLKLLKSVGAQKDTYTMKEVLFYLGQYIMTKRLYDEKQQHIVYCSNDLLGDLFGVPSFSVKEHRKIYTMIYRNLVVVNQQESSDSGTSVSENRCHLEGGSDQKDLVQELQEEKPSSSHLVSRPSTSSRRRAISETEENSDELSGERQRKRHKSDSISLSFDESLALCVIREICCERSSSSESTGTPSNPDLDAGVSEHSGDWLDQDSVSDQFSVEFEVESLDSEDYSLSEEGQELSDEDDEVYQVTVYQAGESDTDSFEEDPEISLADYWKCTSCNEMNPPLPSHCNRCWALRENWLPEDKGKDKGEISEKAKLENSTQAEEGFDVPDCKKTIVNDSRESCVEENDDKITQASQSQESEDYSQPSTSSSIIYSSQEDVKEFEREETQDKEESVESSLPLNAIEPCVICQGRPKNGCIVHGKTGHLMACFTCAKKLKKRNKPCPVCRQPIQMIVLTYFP
Jurkat NFkB inh: inhibitors of the PMA/ionomycin-induced NF-kB reporter in Jurkat cells. AID 435003. hit rate 0.53% among 330,000. PMA/ionomycin-induced NF-kB luciferase reporter, luminescence. inhibition, % at 4 µM; in the data active = inhibition above about 50%
Gli-Sufu block: Gli-Sufu pathway antagonism; Sufu-KO-LIGHT fibroblasts, Gli luciferase reporter luminescence; AID 588413; inhibition, % at 5 µM; hit rate 0.74% among 340,000;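 active = inhibition above about 55%, limit read from the data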;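 note: 0% = DMSO-treated cells and 100% = wells with medium but no cells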
697 NFkB conf: inhibitors of the PMA/ionomycin-induced NF-kB reporter in 697 B cells, retest | shares compounds with 697 NFkB inh | 697 B-cell NF-kB luciferase, 16 h | inhibition, % at 4 µM | hit rate 35% among 2,000 | AID 449746; in the data active = inhibition mostly above about 28%, no sharp cut-off; inactive = mostly below about 22%
Active calls of the source: *; i = inactive; . = no result given.

SMILES	697 NFkB inh	Shn3 3UTR inh	Mdm2-MdmX inh	Jurkat NFkB inh	Gli-Sufu block	697 NFkB conf
COc1ccc(C(=O)N/N=C/c2ccc(OC)c(CN3CCCc4ccccc43)c2)cc1	44*	25	23	-3	2	29*
COc1ccc(C2(C)NC(=O)N(CC(=O)Nc3ccc(S(=O)(=O)N4CCCC4)cc3)C2=O)cc1 (centres undefined)	19	-15	6	-1	5	.
CCCCSc1nnc2c(n1)[nH]c1ccccc12	-314	-46	-57	-122	-82	-132
O=C(Nc1nc2c(F)cc(F)cc2s1)c1ccccn1	i	88*	25	-32	-66	-318
COc1ccc(C(=O)/C=C/c2ccc(OC)c(CN3CCOCC3)c2)cc1	9	-38	27	-15	2	.
COCCNC(=O)C(c1ccc(C)o1)N(C(=O)C(=O)NC1CCCCC1)c1ccc(F)cc1 (centres undefined)	-6	-15	-14	-7	-1	.
COc1ccc(C(=O)Nc2ccccc2C(=O)NCc2ccco2)cc1OC	37*	12	19	13	-9	31*
O=C(O)CCC(=O)c1ccc2c(c1)CCCC2	35*	27	1	7	.	-4
COCCCn1cc(C(=O)c2cc(OC)ccc2OCC(=O)Nc2cc(C)on2)cc(C#N)c1=O	-21	-11	6	-11	.	.
CCN1CCN(c2ccc(NC(=O)CC3OC(=O)c4ccccc43)cc2C)CC1 (centres undefined)	.	-30	.	.	.	.
COc1ccc(CCn2c(=N)c(C(=O)NCCN3CCOCC3)cc3c(=O)n4ccccc4nc32)cc1OC	12	-10	6	-4	-5	.
Clc1ccc(C2=CSC3=NCCN23)c(Cl)c1	-7	-5	4	17	9	.
Cc1ccc(S(=O)(=O)N2CCCCC2CCNC(=O)C(=O)NCc2ccncc2)cc1 (centres undefined)	53*	14	-34	-2	18	52*
Cc1ccc(C2(C)NC(=O)N(CC(=O)Nc3ccccc3C(=O)NC3CCCC3)C2=O)cc1 (centres undefined)	0	-15	-4	8	1	.
CC1C(=O)N2CCCc3cc(NC(=O)c4ccccc4Br)cc1c32 (centres undefined)	41*	1	18	17	5	23
COc1ccc(O)c(C(=O)CC(=O)c2ccc(F)cc2)c1	-296	12	-8	-133	-110	-303
COc1ccccc1-c1cccc([C@@H]2C[C@H]3[C@H](CON3C)CN2C(=O)CCc2ccccc2)c1	.	5	.	.	-1	.
COc1cccc(-c2nc(-c3ccc(C(=O)O)cc3)no2)c1	-351	-101	-86	-21	-136	-413
Cc1ccc(C2(C)NC(=O)N(CC(=O)N3CCN(C(=O)c4cccs4)CC3)C2=O)cc1 (centres undefined)	17	-5	17	-8	-3	.
COc1ccc(/C=N/n2c(C)nc3ccccc3c2=O)cc1	-19	-52	4	-18	-19	.
Cc1nc2cc(-c3ccc(Cl)cc3)nn2c(C)c1CCC(=O)NC(C)c1ccc2c(c1)OCCO2 (centres undefined)	37*	68	0	34	23	27*
Cc1ccc(C(=O)c2cccc(N)c2)cc1C	37*	2	7	-5	14	-12
CC1=NN(C(N)=S)C(=O)C1N=Nc1ccc(Cl)cc1 (centres undefined)	-230	-48	-80	-74	-63	.
O=C(NCCc1ccc(O)cc1)c1[nH]c(C(F)(F)F)nc1-c1ccccc1	.	7	.	.	.	.
O=[N+]([O-])c1ccc(Sc2ncccn2)c([N+](=O)[O-])c1	40*	-11	36	-1	12	21
SMILES	697 NFkB inh	Shn3 3UTR inh	Mdm2-MdmX inh	Jurkat NFkB inh	Gli-Sufu block	697 NFkB conf
O=C(c1cccc(C(F)(F)F)c1)C1CCCN(Cc2cccn2-c2ccccn2)C1 (centres undefined)	-17	-2	13	4	27	.
Cc1ccc(N(CC(=O)NC(C)c2ccccc2)S(=O)(=O)c2c(C)n[nH]c2C)cc1 (centres undefined)	-54	-10	0	-11	0	.
CCNC(=S)N1CCC(Cc2ccccc2)CC1	1	-3	20	1	27	.
CCN(CC)CCCN=Cc1c(-c2ccccc2)[nH]n(-c2nc3ccccc3s2)c1=O	40*	-4	-1	7	4	42*
CC(C)CSc1nnc2c(n1)[nH]c1ccccc12	-311	-27	-13	-128	-86	-197
Cc1nc(C(=O)O)cc([N+](=O)[O-])c1C	.	-53	.	.	.	.
COc1ccc(-c2noc(CCCC(=O)O)n2)cc1	74*	51	-10	48	43	58*
Cc1nn(C)cc1CN1CCC(CO)(CCOc2ccccc2)CC1	43*	0	26	-3	5	11
Cc1ccc(N/C=C/C(=O)c2ccc(C)cc2)cc1	-135	-63	-66	-142	-82	.
O=C(N/N=C/c1ccccc1)c1c(O)c2ccccc2[nH]c1=O	-106	-19	38	-49	-71	.
CC(=O)Nc1ccc(NC(=O)C(C)Oc2ccccc2F)cc1 (centres undefined)	-20	-9	-1	9	-3	.
Cc1cc(Cl)c(S(=O)(=O)NC(C(=O)O)C(C)C)cc1OCC(=O)NC1CCCCC1 (centres undefined)	37*	18	1	11	4	2
Cc1ccc(S(=O)(=O)N2CC3(O)CN(C(=O)OC(C)C)N(C(=O)OC(C)C)CC3(OC(=O)NCc3ccco3)C2)cc1 (centres undefined)	.	-15	.	.	.	.
COc1ccccc1NC(=S)N1CCNC(=O)C1CC(=O)Nc1cccc(C)c1 (centres undefined)	38*	-2	10	12	4	-18
O=C1NC(=S)N/C1=C\c1ccc(Oc2ccc(C(F)(F)F)cc2[N+](=O)[O-])c(Cl)c1	-9	11	-29	-25	-4	.
O=C(Nc1nccs1)c1sc2ccccc2c1Cl	-352	-10	-98	-115	12	-326
Cc1ncc(S(=O)(=O)c2ccc(Cl)cc2)c(-c2ccccc2)n1	40*	-17	28	3	4	8
O=C1/C(=C/Nc2ccc3c(c2)OCO3)CCc2ccccc21	-469	-6	10	-58	-77	-251
Cc1ccc(C(=O)COC(=O)c2nc(Cl)ccc2Cl)cc1	-4	-12	17	6	0	.
COCCn1c(C)c(C)c2c(NCCc3ccccc3)ncnc21	-281	7	46	-77	25	-29
CCc1ccc(-c2nc(CSCC(=O)NC3CC3)c(C)o2)cc1	97*	13	0	-8	80*	93*
CC(=O)c1c(C)nc(Nc2nc3ccccc3s2)nc1C	-291	-107	-87	-129	-65	-206
COc1ccc(Cc2nc(-c3ccc(NC(=O)c4cccnc4)cc3)no2)cc1	51*	40	9	-4	13	33*
Cc1cc(C)cc(NC(=O)[C@H](NC(=O)[C@@H]2Cc3ccccc3CN2)c2ccccc2)c1	-31	-1	9	1	-10	.
CC1(C)CC(=O)C=C(c2ccc(-c3ccc4[nH]ccc4c3)cc2)C1=O	.	-51	.	.	.	.
Cc1csc(SCC(=O)NCc2ccccc2)n1	0	-2	-20	3	-17	.
C=CC[C@@H](CC(=O)N[C@H](CO)Cc1ccccc1)C(=O)N[C@@H](COC(=O)[C@@H](CC=C)CC(=O)OC(C)(C)C)Cc1ccccc1	4	13	25	9	0	.
Cc1cc(-c2nc3ncccc3o2)ccc1NC(=S)NC(=O)C(C)C	-28	-25	-4	-8	-11	.
